# LmPK inhibitor – LmPK (Leishmania mexicana) enzyme inhibition; Q27686; purified LmPK, Kinase-Glo ATP luminescence, 1 h; Potency, µM (doses to about 57.5 µM), for the others: at the highest dose activity change, negative = inhibition, usual class: inhibitors; 0.37% of 290,000 active; AID 1721; note: potency is the fitted concentration of half-maximal effect; % is set by controls: 0 for no effect and ±100 for the full control effect
# Target sequence (Q27686 whole entry, looked up): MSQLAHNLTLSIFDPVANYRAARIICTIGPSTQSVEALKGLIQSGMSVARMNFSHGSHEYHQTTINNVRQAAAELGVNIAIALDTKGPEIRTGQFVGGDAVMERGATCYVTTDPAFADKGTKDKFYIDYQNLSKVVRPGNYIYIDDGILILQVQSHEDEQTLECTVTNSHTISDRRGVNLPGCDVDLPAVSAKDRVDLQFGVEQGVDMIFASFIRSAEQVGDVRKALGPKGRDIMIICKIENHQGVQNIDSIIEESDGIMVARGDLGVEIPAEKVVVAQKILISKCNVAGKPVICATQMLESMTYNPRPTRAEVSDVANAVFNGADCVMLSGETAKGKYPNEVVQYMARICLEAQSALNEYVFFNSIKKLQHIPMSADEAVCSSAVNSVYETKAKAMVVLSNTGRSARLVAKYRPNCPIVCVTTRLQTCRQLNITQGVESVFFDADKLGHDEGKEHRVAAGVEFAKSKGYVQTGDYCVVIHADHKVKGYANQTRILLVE
#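 ATP generated from ADP (0.1 mM) and PEP (0.5 mM) by 0.1 nM LmPK over 1 h at room temperature (pH 7.2 imidazole buffer) was detected by coupled luciferase luminescence. Values were normalized to uninhibited and no-enzyme wells.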
# RE007 growth inh – less growth of the S. pombe RE007 Vpr strain. AID 651644. S. pombe RE007 Vpr strain, BacTiter-Glo ATP luminescence, 24 h. Potency, µM (titrated, usually from 92.2 µM), for the others: at the highest dose activity change, negative = less growth, most hits filed as inhibitors. 0.21% of 360,000 active; active = well fitted falling curve with a large enough effect; inconclusive = small, poorly fitted or top-dose-only effect; inactive = no such curve, though single readings can be large or run the other way; note: potency is the fitted concentration of half-maximal effect; % is set by controls: 0 for no effect and ±100 for the full control effect; nearly all actives have a fitted effect of over 50% in size
#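 Fission yeast strain RE007, carrying one chromosomally integrated HIV-1 vpr copy, was seeded at OD 0.01 in PMG+AL medium with 23 nL pinned compound. After 24 h at 30 °C and 99% humidity, viability was read by BacTiter-Glo luminescence.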
# FBPA Giardia inh – inhibitors of Giardia lamblia fructose-1,6-bisphosphate aldolase | A8B2U2 | purified Giardia FBPA | Potency, µM (titrated, usually from 59.6 µM), for inactives: top-dose activity, negative = inhibition, hits mostly inhibitors | 0.71% of 290,000 active | AID 2451; note: potency is the fitted concentration of half-maximal effect; % is set by controls: 0 for no effect and ±100 for the full control effect; nearly all actives have a fitted effect of over 55% in size
#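 40 nM FBPA preincubated 10 min at RT with compound (up to 57.5 uM final), then substrate plus GAPDH/TPI/NAD/arsenate coupling and diaphorase/resazurin added. Fluorescence read after 20 min at RT, 525/598 nm.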
# CHX counter – counter-screen hit for Shiga toxin inhibitors, cycloheximide; max response, %; 12% of 300,000 active; AID 2314; cell reporter, cycloheximide protein synthesis inhibition counterscreen; in the data active = max response mostly above about 13%, no sharp cut-off; inactive = mostly below about 14%; note: read at 38.3 µM for the half of the compounds with a filed dose; 0% is about no effect
# Shiga inhibitor – blocks Shiga toxin action in Vero cells; Vero cells, Shiga toxin protein synthesis inhibition reporter; inhibition, % at 38.7 µM; 9.2% of 290,000 active; AID 2315; in the data active = inhibition mostly above about 28%, no sharp cut-off; inactive = mostly below about 43%; note: 0% is about no effect
# Tb PYK inh – T. brucei pyruvate kinase inhibition; Q57TT1; TbPYK enzyme, Kinase-Glo Plus ATP luminescence, 45 min; Potency, µM (top dose mostly 76.8 µM), inactives show top-dose activity, negative = inhibition, usual class: inhibitors; 0.12% of 410,000 active; AID 624173; note: potency is the fitted concentration of half-maximal effect; % is set by controls: 0 for no effect and ±100 for the full control effect; nearly all actives have a fitted effect of over 50% in size
#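 Screened from lowest to highest concentration, compounds were pinned into TbPYK/substrate mixtures, and ADP (130 uM final) was added. Plates sat at room temperature for 45 min prior to Kinase-Glo Plus detection by luminescence.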
# The depositor's hits bear a star; ? = inconclusive; nt = not tested or not shown; [ ] = another dose, or the depositor's remark. The full list was thinned out, with hits kept by preference. Unless noted, calls come from the whole dose curve; as a rule, active = well fitted curve in the direction sought with a large enough effect; inconclusive = small, poorly fitted or top-dose-only effect, or another doubt; inactive = no such curve, though single readings can be large; an effect the other way counts as inactive or inconclusive.
SMILES,LmPK inhibitor,RE007 growth inh,FBPA Giardia inh,CHX counter,Shiga inhibitor,Tb PYK inh
Cc1c(Cl)cccc1NC(=O)N1CCN(Cc2cc(=O)n3nc(-c4ccccc4F)sc3n2)CC1,nt,nt,nt,nt,nt,-3%
O=C(Nc1ccc(Br)cc1)c1cccc(N2C(=O)CCC2=O)c1,-11%,-9%,nt,55*,65*,2%
COc1cccc(/C=N/NC(=O)N/N=C/c2cccc(OC)c2O)c1O,0%,2%,1%,25*,nt,-5%
CCOC(=O)c1c(C)oc2c1c(C=NCCO)c(O)c1ccccc12,-6%,14%,2µM*,28*,44,-5%
CCN(CC)CC(=O)Nc1ccc(Oc2ccc(NC(=O)CN(CC)CC)cc2)cc1,2%,-4%,0%,7,2,-4%
CCN(CC)C(=O)Oc1ccc2ccccc2c1Br,0%,4%,1%,25*,76*,3%
Cc1ccccc1-n1cnc2cc(NCc3cccs3)ccc21,-3%,-16%,-9%,12,45,-16%
CN1CCN(C(=S)NC(=O)/C=C/c2cccs2)CC1,-2%,-9%,-19%,22*,5,-2%
CCC(CC)c1nnc(NC(=O)C2COc3ccccc3O2)s1 (stereo not given),-3%,-19%,5%,36*,67*,3%
Cc1cc(C(=O)CN2CCCC2)c(C)n1-c1ccc(F)cc1,5%,-9%,-1%,3,6,-4%
Cc1ccc(-c2noc(-c3ccccc3Br)n2)cc1,-13%,?,1%,35*,65*,-5%
COc1cc(OC)cc(-c2nc3ccccc3s2)c1,?,-20%,-2%,46*,72*,-7%
COc1cccc(NC(=O)c2cc(=O)c3ccccc3o2)c1,2%,-7%,10%,19*,47*,-7%
CCCc1nnc(NC(=O)Cn2c(=O)oc3cc(Br)ccc32)s1,2%,5%,2%,-4,-3,-6%
C/C=N/NC(=O)c1cc(Br)ccc1O,-5%,-4%,0%,12,20,2%
O=C(COc1ccccc1)Nc1ccncc1Cl,-2%,-25%,nt,52*,92*,4%
C=CCNC(=O)COc1ccc(S(=O)(=O)N2CCCC2)cc1,1%,8%,1%,-4,12,7%
N/C(Cc1cccc2ccccc12)=N\OC(=O)c1cccs1,-1%,-2%,-23%,-2,-2,3%
CCCc1nc(-c2cc3ccc(C)cc3[nH]c2=O)no1,-3%,8%,0%,23*,59*,-5%
COC1=CC(=O)C(O)=C/C1=C\C=C\c1ccccc1,nt,nt,22µM*,nt,nt,nt
COc1ccc(-c2nc3cncnc3n(-c3ccccc3)c2=O)cc1,nt,nt,0%,nt,nt,nt
NNC(=O)c1ccc(CSc2nc3ccccc3s2)cc1,0%,-14%,-4%,14,54*,-1%
CCOC(=O)C1=C(O)C(=O)N(c2ccc(S(N)(=O)=O)cc2)C1c1ccccc1 (stereo not given),0%,1%,9%,-2,-4,3%
c1ccc(-c2csc(-c3cccnc3)n2)cc1,3%,0%,1%,28*,89*,2%
CCOc1ccc(CC(=O)NCC(c2cccs2)S(=O)(=O)c2ccc(F)c(C)c2)cc1 (stereo not given),nt,nt,nt,nt,nt,5%
SMILES,LmPK inhibitor,RE007 growth inh,FBPA Giardia inh,CHX counter,Shiga inhibitor,Tb PYK inh
COc1cccc(/C=C/C(=O)Nc2ccc3nc4n(c(=O)c3c2)CCCC4)c1OC,19%,14%,1%,23,42*,3%
O=C(COc1ccccc1)Nc1ccc(S(=O)(=O)NCc2ccco2)cc1,6%,12%,0%,1,19,0%
CC(=O)c1c(C)n(-c2cccc(C)c2)c2ccc(OC(=O)COc3ccccc3)cc12,nt,nt,nt,nt,nt,3%
Cc1ccc(NC(=O)CSc2ncccc2C(=O)Oc2ccccc2Cl)cc1Cl,nt,nt,nt,nt,nt,-11%
Cc1cc(C)n(-c2nc(SCC(=O)O)c3c4c(sc3n2)CCCC4)n1,5%,nt,4%,5,11,nt
O=C(CSc1nnnn1C1CCCC1)c1ccc2c(c1)OCCO2,-3%,-5%,8%,33*,50,4%
CN=c1scc(-c2ccccc2F)n1/N=C/c1ccc(O)c(O)c1O,?,?,7.9µM*,-14,-43,?
C=C1C(=O)O[C@@H]2C[C@@H](C)[C@H]3C=CC(=O)[C@]3(O)C[C@@H]12,1%,2%,7%,14*,29,-2%
Cc1ccc(C(C)C)c(OCc2n[nH]c(=S)o2)c1,2%,7%,-3%,-6,2,-33%
COC(=O)C1CCN(c2csc3ccc(Cl)cc3c2=O)CC1,nt,nt,nt,nt,nt,-9%
COc1ccc(Oc2nccc(OC)c2C#N)cc1,-3%,-5%,-5%,20*,7,1%
Nc1ccccc1C(=O)NNC(=O)C(=O)/C=C(\O)c1ccccc1,1%,-13%,-3%,33*,53*,3%
COc1ccc(OC)c(C(=O)c2coc3ccc(O)cc23)c1,10%,18%,-10%,25*,103*,5%
Cc1ccccc1NC(=O)CSC1=Nc2ccccc2C2=NC(Cc3ccccc3)C(=O)N12 (stereo not given),nt,nt,nt,nt,nt,-14%
CCCc1c(C(=O)N/N=C/c2cccs2)nnn1-c1nonc1N,0%,6%,8%,1,21,-4%
Cn1c(/C=C/c2ccc(Br)cc2)nc2ccccc2c1=O,-8%,1%,8%,30*,20,2%
CCOc1ccc(NC(=O)CC2C(=O)OCCN2CC)cc1 (stereo not given),nt,nt,nt,nt,nt,-7%
COc1ccc2[nH]cc(C(=O)CN3CCCC(C)C3)c2c1 (stereo not given),-2%,22%,-3%,-1,15,1%
Cc1c(C(=O)OC2CCCCC2)[nH]c2c1C(=O)CC(C)(C)C2,3%,-6%,14%,12,61,3%
COc1cccc(-c2cc(C(=O)N3CCc4ccccc4C3)no2)c1,0%,-13%,-11%,17*,6,-16%
COc1cc(NC(=O)O[C@@H]2C(=O)c3cc(Br)ccc3O[C@H]2c2ccc3c(c2)OCO3)cc(OC)c1OC,nt,nt,-1%,nt,nt,nt
Cc1ccc(CNC(=O)c2ccc[nH]2)cc1,3%,25%,-3%,-4,20,0%
COc1ccc(O)c(C(=O)c2cnn(-c3ccccn3)c2)c1,-3%,-23%,-1%,33*,63*,0%
CCOc1ccc(CCNC(=O)c2ccc(CS(=O)(=O)Cc3ccccc3Cl)o2)cc1OCC,nt,nt,nt,nt,nt,5%[15.4 µM]

# Screening results as filed in PubChem.
